# Source: PubChem BioAssay (NCATS)
# Inconclusive results are not listed. Entries that show only a call come without a potency. Values without a mark were called inactive. The source made the active and inactive calls. Unless noted, calls come from the whole dose curve; as a rule, active = well fitted curve in the direction sought with a large enough effect; inconclusive = small, poorly fitted or top-dose-only effect, or another doubt; inactive = no such curve, though single readings can be large; an effect the other way counts as inactive or inconclusive.
# What was measured:
# [1] = target: Aldehyde dehydrogenase, mitochondrial (Homo sapiens) (UniProt P05091); test: qHTS for Inhibitors of the Aldehyde Dehydrogenase Family (ALDH2) Confirmatory screens (AID 2061303; active = well fitted inhibition curve with a large enough effect; title and protocol of this record describe different tests; note: nearly all actives have a fitted effect of over 45% in size; note: potency is the fitted concentration of half-maximal effect)
# [2] = qHTS for Inhibitors of the Aldehyde Dehydrogenase Family (ALDH1A2, ALDH1A3, ALDH2, ALDH3A1) (AID 2061307); note: nearly all actives have a fitted effect of over 50% in size; for potency: test system not described further here; potency is the fitted concentration of half-maximal effect
# [3] = target: Retinaldehyde dehydrogenase 3 (Homo sapiens) (UniProt P47895); test: qHTS for Inhibitors of the Aldehyde Dehydrogenase Family (ALDH1A3) Confirmatory screens (AID 2061311); note: nearly all actives have a fitted effect of over 60% in size; note: potency is the fitted concentration of half-maximal effect
# [4] = target: Retinal dehydrogenase 2 (Homo sapiens) (UniProt O94788); test: qHTS for Inhibitors of the Aldehyde Dehydrogenase Family (ALDH1A2) Confirmation screens (AID 2061314); note: nearly all actives have a fitted effect of over 65% in size; note: potency is the fitted concentration of half-maximal effect
# [5] = target: Aldehyde dehydrogenase 1A1 (Homo sapiens) (UniProt P00352); test: qHTS for Inhibitors of the Aldehyde Dehydrogenase Family (ALDH1A1) Confirmatory screens (AID 2061316); note: potency is the fitted concentration of half-maximal effect; nearly all actives have a fitted effect of over 65% in size
# [6] = target: Cellular tumor antigen p53 (Homo sapiens) (UniProt P04637); test: Primary qHTS for small molecule compounds that upregulate eGFP-tagged delta133p53alpha (in C-terminal) cells. (AID 2060324)
# Summary of the method: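 In this qHTS, GFP-tagged delta133p53alpha levels are measured in fixed NCI-H358 cells after 24 h compound exposure at 37 °C. The cells are pre-induced with 100 ng/ml doxycycline, and signal is normalized to DMSO-treated wells as 0%.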
# [7] = target: Aldehyde dehydrogenase, mitochondrial (Homo sapiens) (UniProt P05091); test: qHTS for Inhibitors of the Aldehyde Dehydrogenase Family (ALDH2) Validation screens (AID 2061302; active = well fitted inhibition curve with a large enough effect; title and protocol of this record describe different tests)
# [8] = target: Retinaldehyde dehydrogenase 3 (Homo sapiens) (UniProt P47895); test: qHTS for Inhibitors of the Aldehyde Dehydrogenase Family (ALDH1A3) Validation screen (AID 2061312); note: nearly all actives have a fitted effect of over 45% in size
# [9] = BET inhibitor-based combinations targeting novel dependencies in MECOM-rearranged (r) AML: SET-2 cell line (AID 2202231); settings: SET-2 AML cells viability, CellTiter-Glo luminescence, 48 h; viability: hits give low values, series mostly up to about 46 µM; note: nearly all actives have a fitted effect of over 35% in size
# Summary of the method: (§1)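 Viability of cells (500 per well) is scored by luminescent CellTiter-Glo at 48 hr post-dosing. Eleven-point titrations are normalized to DMSO and empty controls and reduced to AUC values.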
# [10] = BET inhibitor-based combinations targeting novel dependencies in MECOM-rearranged (r) AML: MV-4-11 cell line (AID 2202233); note: nearly all actives have a fitted effect of over 45% in size
# Summary of the method: (§2)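 Using pin-tool transfer, drugs were added in 11 doses to cells (500/well), incubated 48 hr, and assessed with CellTiter-Glo. Z-AUC is a mean-centring transformation applied separately to each screened line.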
# [11] = BET inhibitor-based combinations targeting novel dependencies in MECOM-rearranged (r) AML: UCSD-AML1 cell line (AID 2202235); note: series mostly up to about 46 µM; nearly all actives have a fitted effect of over 40% in size
# Summary of the method: as §2
# [12] = BET inhibitor-based combinations targeting novel dependencies in MECOM-rearranged (r) AML: AML-191 cell line (AID 2202236; note: nearly all actives have a fitted effect of over 35% in size)
# Summary of the method: as §1
# [13] = BET inhibitor-based combinations targeting novel dependencies in MECOM-rearranged (r) AML: AML-194 cell line (AID 2202237; note: nearly all actives have a fitted effect of over 40% in size)
# Summary of the method: as §1
# [14] = target: Aldehyde dehydrogenase, mitochondrial (Homo sapiens) (UniProt P05091); test: qHTS for Inhibitors of the Aldehyde Dehydrogenase Family (ALDH2) Primary screen (AID 2061308); note: nearly all actives have a fitted effect of over 55% in size; note: potency is the fitted concentration of half-maximal effect
# [15] = target: Retinaldehyde dehydrogenase 3 (Homo sapiens) (UniProt P47895); test: qHTS for Inhibitors of the Aldehyde Dehydrogenase Family (ALDH1A3) Primary screen (AID 2061315)
# Chain of Cellular tumor antigen p53 (Homo sapiens) (P04637 whole entry, looked up): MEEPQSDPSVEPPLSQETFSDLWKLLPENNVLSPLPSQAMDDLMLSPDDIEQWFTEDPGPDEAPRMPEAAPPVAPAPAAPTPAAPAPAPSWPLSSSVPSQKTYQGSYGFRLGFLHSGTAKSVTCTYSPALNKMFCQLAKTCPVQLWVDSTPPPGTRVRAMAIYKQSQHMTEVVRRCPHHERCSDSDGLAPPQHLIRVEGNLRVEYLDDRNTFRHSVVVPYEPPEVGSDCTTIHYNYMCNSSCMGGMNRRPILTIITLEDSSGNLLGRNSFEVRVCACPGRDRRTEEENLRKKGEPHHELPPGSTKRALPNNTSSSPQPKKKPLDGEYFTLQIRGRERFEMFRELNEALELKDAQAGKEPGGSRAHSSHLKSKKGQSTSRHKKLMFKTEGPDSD
smiles,measurement,setting,value
N#C/C(=C\c1ccc(O)c(O)c1)C(N)=S,Potency,[1],8.96 µM (active)
same,Potency,[2],3.18 µM (active)
same,Potency,[3],1.01 µM (active)
same,Potency,[4],5.65 µM (active)
same,Potency,[5],1.42 µM (active)
NN=C(N)N,Potency,[6],inactive
same,Potency,[7],inactive
same,Potency,[8],inactive
same,viability,[9],108%
same,Potency,[10],inactive
same,Potency,[11],inactive
same,Potency,[12],inactive
same,Potency,[13],inactive
NNC(=O)c1nn(Cc2ccc(Cl)cc2Cl)c2ccccc12,Potency,[1],inactive
same,Potency,[2],8.91 µM (active)
same,Potency,[14],inactive
same,Potency,[15],inactive
C[C@@H]1Cc2c(Cl)cc(C(=O)N[C@@H](Cc3ccccc3)C(=O)O)c(O)c2C(=O)O1,Potency,[1],inactive
same,Potency,[2],inactive
same,Potency,[14],inactive
same,Potency,[4],inactive
same,Potency,[15],inactive
CCCCCCCCCCCCCC(=O)O[C@@H]1[C@@H](C)[C@@]2(O)[C@@H](C=C(CO)C[C@@]3(O)C(=O)C(C)=C[C@@H]23)C2C(C)(C)[C@@]21OC(C)=O (stereo partly specified),Potency,[6],inactive
same,Potency,[7],inactive
same,Potency,[8],inactive
NC(N)=Nc1ccc2[nH]c3c(c2c1)C[C@@]1(O)[C@H]2Cc4ccc(O)c5c4[C@@]1(CCN2CC1CC1)[C@H]3O5,Potency,[7],inactive
COc1cc(O)c2c(c1)CCC[C@@H](O)[C@H](O)C(=O)/C=C\C[C@H](C)OC2=O,Potency,[1],inactive
same,Potency,[14],inactive
same,Potency,[3],inactive
same,Potency,[4],inactive
same,Potency,[15],inactive
NC(N)=NOCCC(N)C(=O)O (stereo unspecified),Potency,[6],inactive
same,Potency,[7],inactive
same,Potency,[8],inactive
Cc1cccc(C)c1OP(=O)(OCc1c(-c2ccccc2)no[n+]1[O-])Oc1c(C)cccc1C,Potency,[1],1.12 µM (active)
same,Potency,[2],5.04 µM (active)
same,Potency,[3],12.7 µM (active)
same,Potency,[4],12.7 µM (active)
same,Potency,[15],inactive
Cc1cccc(C)c1NC1=NCCCS1,Potency,[7],inactive
same,Potency,[8],inactive
N#Cc1c(-c2cccc(-c3no[n+]([O-])c3C#N)c2)no[n+]1[O-],Potency,[1],1.27 µM (active)
same,Potency,[14],0.282 µM (active)
same,Potency,[4],1.27 µM (active)
same,Potency,[15],inactive
same,Potency,[5],12.7 µM (active)
